Bioassay records (PubChem)
An excerpt weighted towards active compounds, which were near 2.1% of everything screened.
KKLEB tox – counter-screen for CF NF-kB inhibitors: cytotoxicity; KKLEB CF airway cells viability, ATPlite luminescence, overnight; active compounds read low; cells stimulated with P. aeruginosa culture filtrate; activity change (cytotoxicity), % at 5 µM; actives 0.36% (n = 360,000);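 active means corrected activity change at or below -50% at 5 µM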
CF NFkB inh – blocks PAF-induced NF-kB reporter in cystic fibrosis cells; actives 0.86% (n = 360,000); KKLEB NF-kB-GFP reporter, GFP fluorescence overnight; inhibition, % at 5 µM;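 active means at least 50% inhibition at 5 µM, scaled per plate between neutral and stimulator controls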;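 further: PAF is a Pseudomonas aeruginosa culture filtrate used as stimulus; plate controls were PAF-stimulated DMSO wells for no effect and unstimulated DMSO wells for full effect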
PAX8 inh HTS – PAX8 transcriptional activity inhibition; RMG-I TPO-luciferase reporter, SteadyGlo, 24 h; actives 1.2% (n = 360,000); inhibition, % at 12.6 µM;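 active means mean replicate inhibition at least 60% with every replicate also reaching 60%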;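 further: luciferase light reporting Pax8 driven TPO promoter activity; plate controls were median of neutral control wells for no effect and mitoxantrone controls for full effect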
HIF-2a block – inhibitors of HIF-2a. inhibition, % at 18.8 µM. 786-0 RCC cells HIF-2a reporter, luciferase luminescence, overnight. actives 0.72% (n = 360,000);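 active means inhibition of the luminescence signal of 40% or more relative to plate controls, in a single-dose primary screen at 18.75 µM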
EWS-Fli block – blocks EWS/Fli oncoprotein-driven transcription | A673 NR0B1-luciferase reporter, viability-normalised | actives 0.67% (n = 350,000) | inhibition, % at 12.6 µM;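 active means mean inhibition of at least 50% after viability correction, with every replicate also passing that limit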;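 further: firefly luciferase signal divided by Alamar Blue viability fluorescence both relative to DMSO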
* marks the source's active call; other numbers are inactive results; . = not tested or not shown.

SMILES	KKLEB tox	CF NFkB inh	PAX8 inh HTS	HIF-2a block	EWS-Fli block
Cc1noc(C)c1NC(=O)N(C)C[C@H]1Oc2ccc(NC(=O)Nc3cccc4ccccc34)cc2CC(=O)N([C@H](C)CO)C[C@@H]1C	.	.	16.1	.	3.9
C[C@H](CO)N1C[C@H](C)[C@@H](CN(C)C(=O)Nc2ccc(-c3ccccc3)cc2)OCc2ccccc2-c2c(n(C)c3ccccc23)C1=O	.	.	38.6	.	2.8
C[C@H](CO)N1C[C@H](C)[C@H](CN(C)CC2CCCCC2)OCCCC[C@H](C)Oc2ccc(NC(=O)Nc3ccc(C(F)(F)F)cc3)cc2C1=O	.	.	68.3*	.	-11.7
ClC1=C(Cl)C(Cl)=C(Cl)C1=C/C=C/c1ccccc1	-93.9*	90.8*	-11.1	-18.5	42.3
CSc1nc2c(cc1C#N)CCC2	7.0	5.6	5.7	11.3	-23.7
CCOc1ccc(C2=Nn3c(nnc3-c3ccco3)SC2)cc1	-68.5*	-3.0	32.1	-9.0	.
CN1C(=O)c2cc(NC(=O)Cc3ccccc3)ccc2OC[C@@H]2O[C@@H](CC(=O)NCC3CC3)CC[C@H]21	.	.	-2.8	.	-9.2
O=C(C[C@H]1CC[C@@H]2[C@H](COC[C@H](O)CN2C(=O)C2CC2)O1)NCc1ccncc1	.	.	0.0	.	1.4
Cc1noc(C)c1S(=O)(=O)N(C)C[C@H]1OCCCC[C@@H](C)Oc2ccc(NS(=O)(=O)c3ccc(Cl)cc3)cc2C(=O)N([C@@H](C)CO)C[C@@H]1C	.	.	88.3*	.	13.2
O=C(c1ccccc1F)N1CC[C@@H]2[C@H](CO)Nc3ccc(C#Cc4ccccc4)cc3[C@@H]21	.	.	-2.2	.	-8.4
Cc1oc2c(Cl)c(Cl)c(O)c(CN(C)C)c2c1C(=O)c1ccc(Cl)cc1	12.7	50.7*	-42.7	21.3	3.5
CN(C)C(=O)c1ccc(-c2ccc([C@@H]3[C@@H](C#N)N(C(=O)C4CCCCC4)[C@H]3CO)cc2)cc1	.	.	9.7	.	3.8
O=C(CCl)N(C/C=C/c1ccccc1)c1ccc2c(c1)OCCO2	-99.7*	91.9*	84.2*	-56.3	44.6
CC(NNC(=S)N1CCN(c2ccccn2)CC1)c1nccc2ccccc12 (stereo unspecified)	-11.8	0.5	71.8*	52.0*	25.8
CN1c2ccc(C#Cc3cccnc3)cc2[C@@H]2[C@@H](CCN2C(=O)Cc2cccnc2)[C@H]1CO	.	.	-6.3	.	-4.2
COc1ccc(CC(N)c2csc(NC(=O)Nc3ccccc3Cc3ccccc3)n2)cc1 (stereo unspecified)	3.3	3.2	24.2	4.0	57.6*
CCCC#Cc1cnc2c(c1)C(=O)N([C@@H](C)CO)C[C@H](C)[C@@H](CN(C)C(=O)CN1CCOCC1)O2	.	.	.	.	-9.3
C[C@H](CO)N1C[C@H](C)[C@H](CN(C)C(=O)c2ccncc2)OCc2ccccc2-c2ccccc2C1=O	.	.	-16.9	.	-3.1
COc1cccc(-c2cc3nc(-c4ccccc4)cc(N4CCN(C(=O)c5ccoc5)CC4)n3n2)c1	-16.0	20.0	67.8*	-12.1	20.8
Fc1ccc(-[n+]2nc(Nc3ccccc3)sc2-c2c3ccccc3cc3ccccc23)cc1	-30.5	46.5	86.4*	-16.6	31.3
CCOC(=O)c1c(-c2ccccc2)csc1NC(=O)CCN1CCOCC1	-1.7	5.7	10.7	31.1	.
COc1ccc(CCN(C)c2ccc(S(=O)(=O)N3CCCC3)cn2)cc1OC	-3.4	8.9	5.6	17.6	6.2
COc1ccc(NC(=O)CN(C)C(=O)c2cc(-c3ccncc3)nc3ccccc23)cc1	-9.5	15.9	1.5	4.0	.
COc1ccc(-c2[nH]ncc2-c2ccc(Cl)cc2)c(O)c1	-10.0	21.4	.	-8.9	.
COc1ccc(C(=O)Nc2ccc3c(c2)OC[C@@H](C)N(C(=O)C2CC2)C[C@@H](C)[C@H](OC)CN(C)C3=O)cc1	.	.	.	.	-4.3
SMILES	KKLEB tox	CF NFkB inh	PAX8 inh HTS	HIF-2a block	EWS-Fli block
O=C(CCCN1C(=O)/C(=C/c2cccc(Br)c2)SC1=S)Nc1cccnc1	-8.6	25.3	94.1*	49.1*	-19.0
C[C@@H]1CN([C@@H](C)CO)C(=O)Cc2cc(NS(=O)(=O)c3ccc(F)cc3)ccc2O[C@H]1CN(C)Cc1ccc(Cl)c(Cl)c1	.	.	93.3*	.	23.4
O=[N+]([O-])CC(c1ccc(F)cc1)c1c[nH]c2ccccc12 (stereo unspecified)	-8.5	12.1	43.0	23.9	55.1*
Cc1nc2c(-c3ccccc3)cnn2c(N)c1-c1ccccc1	-65.3*	-15.1	-131.5	32.1	40.9
CC(=O)Nc1ccc(OCC(=O)c2cc(C)ccc2C)cc1	5.0	4.0	.	8.3	.
CC(C)NC(=O)Nc1ccc2c(c1)C(=O)N([C@H](C)CO)C[C@H](C)[C@H](CN(C)Cc1ccc3c(c1)OCO3)OCCCC[C@H](C)O2	.	.	10.2	.	3.7
